# Laboratory results as given in PubChem BioAssay (NCI).
# Compounds without any hit were thinned out: in the full panel of roughly 83,000, 20% have a hit.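 Treatment: one concentration, 48 hours, 96-well format. Scoring: percent growth, with anything below 10 considered active.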 A number with no mark means an inactive call. Calls of active or inactive are those of the source.
# Legend:
# Assay in all cases: NCI-60 one-dose screen, 48 h (100 = growth as untreated, 0 = no growth, -100 = all killed)
# HCT-15 colon = conditions: 10 µM unless noted
# HT29 colon = conditions: 10 µM unless noted
# SNB-75 CNS = conditions: 10 µM unless noted
# SNB-19 CNS = conditions: 10 µM unless noted
# U251 CNS = conditions: 10 µM unless noted
# PC-3 prostate = conditions: 10 µM unless noted
# SK-MEL-5 melanoma = conditions: 10 µM unless noted
# UACC-62 melanoma = conditions: 10 µM unless noted
# LOX IMVI melanoma = conditions: 10 µM unless noted
# SK-MEL-28 melanoma = conditions: 10 µM unless noted
# SK-MEL-2 melanoma = conditions: 10 µM unless noted
# EKVX NSCLC = conditions: 10 µM
# SN12C renal = conditions: 10 µM unless noted
# UO-31 renal = conditions: 10 µM unless noted
# TK-10 renal = conditions: 10 µM unless noted
# ACHN renal = conditions: 10 µM unless noted
# CAKI-1 renal = conditions: 10 µM unless noted
# A498 renal = conditions: 10 µM unless noted
# CCRF-CEM leukemia = conditions: 10 µM
# MOLT-4 leukemia = conditions: 10 µM unless noted
SMILES,growth (HCT-15 colon),growth (HT29 colon),growth (SNB-75 CNS),growth (SNB-19 CNS),growth (U251 CNS),growth (PC-3 prostate),growth (SK-MEL-5 melanoma),growth (UACC-62 melanoma),growth (LOX IMVI melanoma),growth (SK-MEL-28 melanoma),growth (SK-MEL-2 melanoma),growth (EKVX NSCLC),growth (SN12C renal),growth (UO-31 renal),growth (TK-10 renal),growth (ACHN renal),growth (CAKI-1 renal),growth (A498 renal),growth (CCRF-CEM leukemia),growth (MOLT-4 leukemia)
COc1ccc2cnc(N)c(C#Cc3cc(C(=O)Nc4ccc(CN5CCN(C)CC5)c(C(F)(F)F)c4)cnc3C)c2c1,43.5%,13.2%,-1.84% (active),80.5%,17.2%,16%,34.6%,26.3%,12%,-72.5% (active),56.8%,71.8%,50%,-71.8% (active),27.4%,-43.2% (active),33.9%,37.5%,18.7%,23.7%
COC(=O)c1ccc(C(=Nc2ccc(N(C)C(=O)CN3CCN(C)CC3)cc2)c2c(O)[nH]c3ccc(C(=O)OC)cc23)cc1,27%,29.7%,24.6%,55.3%,29%,28.8%,36.4%,42.7%,38.5%,50.4%,47.7%,64.3%,17.3%,38.3%,51.7%,18.6%,11.9%,18.2%,12.3%,14.8%
C/C(=N\Nc1cccc(Cl)n1)c1ccccn1,23.5%,26.2%,36.6%,23.1%,14.5%,29.3%,-51.6% (active),-24.1% (active),0.322% (active),14.2%,21%,5.56% (active),13.6%,-1.99% (active),22.7%,6.24% (active),12.7%,,6.2% (active),4.01% (active)
Nc1cc(N)c2nc(NCCc3ccc(Cl)c(Cl)c3)cnc2c1,90%,41.7%,57.9%,66%,7.5% (active),43.9%,37.2%,33.7%,39.7%,104%,54.9%,28.6%,16.5%,55.8%,98.6%,62.6%,133%,88.2%,-63.3% (active),-69.9% (active)
COc1cc2c(cc1OC)C(Cc1cc(OC)c(OC)cc1[N+](=O)[O-])=NCC2,95.8%,50.9%,88.2%,94.3%,77.4%,69.2%,93.6%,83.7%,75.1%,92.7%,92.9%,92.8%,77.9%,66.9%,73.4%,85.2%,87.9%,56.4%,88.3%,92.4%
NC(=O)CC(NC(=O)COc1ccc(Cl)cc1Cl)C(=O)O (stereo unspecified),112%,107%,102%,103%,101%,94.2%,98.8%,98.6%,97.1%,109%,104%,111%,101%,95.6%,103%,109%,101%,,105%,104%
c1cc(C2CCCCC2)ccc1OCCCCCCN1CCNCC1,-64.5% (active),4.38% (active),31.2%,57.6%,-8.72% (active),27.5%,34.4%,70.3%,-90.5% (active),60.1%,87.8%,90.5%,59.1%,56.6%,57%,-7.79% (active),55.7%,,-51.7% (active),-48.5% (active)
COc1ccc(NC(=O)/C=C(C)/C=C/C=C(C)/C=C/C2=C(C)CCCC2(C)C)cc1,72.5%,72.4%,66.3%,110%,26.3%,63.1%,110%,77.4%,68.4%,105%,61.6%,82.7%,65.9%,53%,61.6%,54%,66.6%,91.1%,60.6%,76.1%
CCC1(CC)C(OC)NC(Br)=C(C#N)C1(C#N)C(N)=O (stereo unspecified),114%,105%,99.3%,110%,104%,107%,109%,99.5%,101%,114%,102%,103%,106%,85.2%,118%,108%,117%,114%,100%,88.4%
CCCCCc1ccnc(CC(=O)c2ccc(OC)cc2)c1,99.7%,70.5%,85.7%,97.8%,88.7%,76.1%,79.4%,89.5%,85%,104%,98.2%,92.5%,91.8%,79.6%,82%,93.2%,104%,,87.8%,98.7%
CCC(CCCN1C(=O)c2ccccc2C1=O)Nc1cc(OC)cc2cccnc12 (stereo unspecified),92.4%,105%,93%,106%,101%,86.9%,89.9%,82.6%,93.5%,111%,97.8%,97.2%,99.3%,94.8%,136%,103%,111%,84.3%,84.5%,73.8%
CCOC(=O)c1c2c(cn1Cc1ccccc1)-c1oncc1CC2,105%,111%,84%,84.9%,72.7%,97.3%,102%,91.9%,98.9%,108%,115%,91.3%,76.1%,48.7%,77.4%,94.1%,82.8%,50.5%,96%,100%
O=C(Nc1cccc(Cn2c(=O)[nH]c3ccc(Oc4ncccn4)cc3c2=O)c1)c1ccc(Cl)cc1,59%,40.3%,50.9%,58.5%,63%,46.2%,12.6%,53.9%,66.5%,69.3%,59.5%,52.3%,63.5%,47.7%,58.5%,40.3%,60.9%,53.4%,47%,22.5%
COc1cc(NC(C)CCCN)c2nccc(C)c2c1OC (stereo unspecified),84.4%,57.9%,103%,97.6%,64.5%,72.3%,86.8%,97.2%,58.5%,117%,95.2%,99.4%,82%,89.5%,114%,100%,99.9%,83.7%,64.8%,73.1%
COc1cc(NC(=O)CSc2nc3ccc(Cl)cc3c(=O)n2-c2ccc(F)cc2)cc(OC)c1OC,84.5%,97.9%,72.6%,82.2%,82.1%,73%,73.9%,71.3%,73.5%,95.4%,92.6%,67.8%,78.7%,40.6%,97.8%,85.6%,71.5%,34.8%,94%,61.8%
